31 molecules from PubChem BioAssay (NCATS) can be followed below.

SMILES strings stand for the structures. Inconclusive results are not listed. A number with no mark means an inactive call. The call rests on the fitted dose curve; in most records, active means well fitted cell-killing curve with a large enough effect; inconclusive means small, poorly fitted or top-dose-only effect; inactive means flat fitted curve, though single readings scatter.

This assay in a line: qHTS of pediatric cancer cell lines to identify multiple opportunities for drug repurposing: Primary screen for U-2 OS cells (AID 1347096).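 Further: plate controls were DMSO wells for no effect and bortezomib positive control wells for full effect; nearly all actives have a fitted effect of over 50% in size.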 The settings on record: U-2 OS viability, CellTiter-Glo luminescence, 48 h; series mostly up to 46 µM; activity change, negative = cytotoxic: at the top concentration. Put shortly: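 Cells (500-1,000/well) in growth media were settled 5 h at 37 degrees C, then given compounds for 48 h. Viability was read as CellTiter-Glo luminescence. Primary runs used MIPE at 11 points (0.78 nM-46 µM) and NPC at 8 points (0.59 nM-46 µM); follow-ups used 11 points.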
Consider `CCO/N=C(\CC)C1=C(O)CC(c2c(C)cc(C)cc2C)CC1=O` (stereo unspecified), for which the “activity change, negative = cytotoxic” value was 8.93% [at 92.7 µM]. The value for `CCCN1CCO[C@@H]2c3cc(O)ccc3OC[C@@H]21` was 7.16%.

`Cc1c(N)nc([C@H](CC(N)=O)NC[C@@H](N)C(N)=O)nc1C(=O)N[C@H](C(=O)N[C@@H](C)[C@H](O)[C@@H](C)C(=O)N[C@@H](C(=O)NCCc1nc(-c2nc(C(=O)NCCC[S+](C)C)cs2)cs1)[C@@H](C)O)C(O[C@H]1O[C@H](CO)[C@H](O)[C@@H](O)[C@@H]1O[C@H]1O[C@H](CO)[C@@H](O)[C@H](OC(N)=O)[C@H]1O)c1cnc[nH]1` (stereo partly specified): the “activity change, negative = cytotoxic” value is -3.24%.

For `CC(C)[C@H]1C(=O)N[C@H](CO)Cc2c[nH]c3cccc(c23)N1C`, the “activity change, negative = cytotoxic” value was 3.38%. The value for `C#C[C@]1(O)C=C[C@@H]2[C@@H]3CCC4=CC(=O)CC[C@@H]4[C@H]3CC[C@@]21CC` was 19.1%; that for `O=C(NCC1CCOCC1)c1cnc(Nc2ccc(Cl)cc2Cl)nc1C(F)(F)F` was -10%; that for `C[C@@H]1CC[C@H]2[C@@H](C)C(=O)O[C@@H]3O[C@@]4(C)CC[C@H]1[C@]32OO4` was 5.93%.

In the case of `CC1(C)CC/C(=C/c2ccc(Cl)cc2)C1(O)Cn1cncn1` (stereo unspecified), the “activity change, negative = cytotoxic” value was -16.2% [at 92.7 µM]. The value for `CCCCOC(=O)c1ccccc1C(=O)OCc1ccccc1` was 6.79% [at 92.7 µM]; that for `Oc1ccc2c3c1O[C@H]1c4[nH]c5c(c4C[C@@]4(O)[C@@H](C2)N(CC2CC2)CC[C@]314)C[C@@]1(O)[C@H]2Cc3ccc(O)c4c3[C@@]1(CCN2CC1CC1)[C@H]5O4` was 14.5%. On to `ClC1=C(Cl)[C@]2(Cl)[C@@H]3[C@@H]4C[C@@H]([C@H]5O[C@@H]45)[C@@H]3[C@@]1(Cl)C2(Cl)Cl`, for which the “activity change, negative = cytotoxic” value was -19.3% [at 92.7 µM].

`CCCCCCCCCC(CC)c1ccc(S(=O)(=O)O)cc1` (stereo unspecified): the “activity change, negative = cytotoxic” value was 17.4% [at 92.7 µM]. The value for `CCC(=O)O[C@@H]1C=C2CCC3C(CCC4(C)C3CC[C@@H]4OC(=O)CC)C2CC1` (stereo partly specified) was 0.701%; that for `C[C@](O)(COc1ccc(C#N)cc1)C(=O)Nc1ccc(C#N)c(C(F)(F)F)c1` was -19.9%; that for `CCCCCC[C@H]1C(=O)O[C@H](C)[C@H](NC(=O)c2cccc(NC=O)c2O)C(=O)O[C@@H](C)[C@@H]1OC(=O)CC(C)C` was 18.3%. The value for `CCOP(=O)(OCC)C(C)NC(=O)N(CCCl)N=O` (stereo unspecified) was 12%; that for `CC1(N2CCC(n3c([C@@H]4CCCNC4)nc4ccccc43)CC2)CCCCCCC1` was -14.4%. The value for `CC(C)(O)C(=O)Nc1ccc([N+](=O)[O-])c(C(F)(F)F)c1` was 4.46%; that for `Cc1cc(O)ccc1Cl` was 10.2%; that for `C#CC1(O)CCC2C3CCC4=CC(=O)CCC4(C)C3CCC21C` (stereo unspecified) was -0.143%. Turning to `O=C1C(I)=CC(=C(c2cc(I)c(O)c(I)c2)c2ccccc2C(=O)O)C=C1I`, the “activity change, negative = cytotoxic” value was 10.8%. The value for `CCCCCCCCc1ccc(O)cc1` was 12% [at 92.7 µM]; that for `CC(=O)Nc1ccc(OC[C@](C)(O)C(=O)Nc2ccc([N+](=O)[O-])c(C(F)(F)F)c2)cc1` was 6.08%; that for `C=C[C@@H]1CN2CCC1C[C@H]2[C@H](O)c1ccnc2ccccc12` (stereo partly specified) was -18.2%. The value for `CCN(CC)C(=O)c1ccc(C2=CC3(CCNCC3)Oc3cccc(O)c32)cc1` was 8.34%; that for `CC(N[C@H]1C[C@H]1c1ccccc1)c1ccc2c(c1)OCCO2` (stereo partly specified) was 0.472%; that for `O=C1C=CC[C@@H]2[C@H]3CCCN4CCC[C@@H](CN12)[C@@H]34` was 15%. For `CC=C(C)C(=O)N[C@@H](c1ccccc1)[C@@H](O)C(=O)O[C@H]1C[C@@]2(O)[C@@H](OC(=O)c3ccccc3)[C@@H]3[C@]4(OC(C)=O)CO[C@@H]4C[C@H](O)[C@@]3(C)C(=O)[C@H](OC(C)=O)C(=C1C)C2(C)C`, the “activity change, negative = cytotoxic” value is -6.13%. In the case of `COc1ccc(CC2NCCc3cc(OC)c(OC)cc32)cc1OC` (stereo unspecified), the “activity change, negative = cytotoxic” value is -11.1%. The value for `O=S(=O)(c1ccc(Cl)cc1)c1ccc(Cl)cc1` was -14% [at 92.7 µM]; that for `COc1nn(CSP(=S)(OC)OC)c(=O)s1` was -17.6% [at 92.7 µM].
